Positions count from the first letter of the chain named.
Tests used:
Assay in all cases: protein-binding microarray (PBM); PBM: ~300 nM protein, 6 mM HEPES pH 7.8, 80 mM KCl, 0.5 mM EDTA, 0.5 mM EGTA, 6% glycerol, 35 ng/ul poly-dIdC, 1% milk, 1 h, room temperature; Ap Aiptasia and Nv Nematostella (sea anemones) / Co Capsaspora / Aq Amphimedon (sponge) / Dm Drosophila / Hu human; RHD is the Rel homology domain; high values mean tight binding
Conditions in all cases: dsDNA, one strand shown
GST-Ap-NF-kB RHD = molecular target: T1, GST-Ap-NF-kB RHD (Exaiptasia pallida (Aiptasia), UniProt A0A913YAJ5 2-422)
T1 sequence: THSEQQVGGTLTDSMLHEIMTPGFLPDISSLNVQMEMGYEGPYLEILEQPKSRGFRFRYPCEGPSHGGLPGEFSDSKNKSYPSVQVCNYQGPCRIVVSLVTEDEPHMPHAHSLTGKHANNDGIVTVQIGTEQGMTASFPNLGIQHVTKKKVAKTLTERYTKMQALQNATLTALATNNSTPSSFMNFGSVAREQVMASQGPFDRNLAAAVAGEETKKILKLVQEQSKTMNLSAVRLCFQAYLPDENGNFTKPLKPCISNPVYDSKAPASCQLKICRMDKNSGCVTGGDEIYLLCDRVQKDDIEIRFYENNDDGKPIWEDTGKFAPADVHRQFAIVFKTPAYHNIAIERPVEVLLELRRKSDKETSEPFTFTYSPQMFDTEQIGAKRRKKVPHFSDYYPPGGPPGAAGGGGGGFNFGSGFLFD

[1] = molecular target: T2, GST-Nv-NF-kB (Cys allele) (Nematostella vectensis, UniProt E5G601 2-411)
T2 sequence: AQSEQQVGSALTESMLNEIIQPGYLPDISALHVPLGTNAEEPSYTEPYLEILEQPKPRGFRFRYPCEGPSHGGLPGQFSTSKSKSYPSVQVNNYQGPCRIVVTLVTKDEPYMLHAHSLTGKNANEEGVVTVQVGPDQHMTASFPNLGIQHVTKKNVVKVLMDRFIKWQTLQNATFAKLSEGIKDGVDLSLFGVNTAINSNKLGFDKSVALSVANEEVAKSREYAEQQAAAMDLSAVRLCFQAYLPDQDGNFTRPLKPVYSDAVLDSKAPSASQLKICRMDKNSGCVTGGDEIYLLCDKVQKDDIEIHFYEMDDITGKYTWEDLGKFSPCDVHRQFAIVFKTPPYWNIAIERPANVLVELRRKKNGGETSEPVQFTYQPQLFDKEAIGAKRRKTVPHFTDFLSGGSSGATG

GST-Aq-NF-kB = molecular target: T3, GST-Aq-NF-kB (Amphimedon queenslandica, UniProt A9Y5G7 2-389)
T3 sequence: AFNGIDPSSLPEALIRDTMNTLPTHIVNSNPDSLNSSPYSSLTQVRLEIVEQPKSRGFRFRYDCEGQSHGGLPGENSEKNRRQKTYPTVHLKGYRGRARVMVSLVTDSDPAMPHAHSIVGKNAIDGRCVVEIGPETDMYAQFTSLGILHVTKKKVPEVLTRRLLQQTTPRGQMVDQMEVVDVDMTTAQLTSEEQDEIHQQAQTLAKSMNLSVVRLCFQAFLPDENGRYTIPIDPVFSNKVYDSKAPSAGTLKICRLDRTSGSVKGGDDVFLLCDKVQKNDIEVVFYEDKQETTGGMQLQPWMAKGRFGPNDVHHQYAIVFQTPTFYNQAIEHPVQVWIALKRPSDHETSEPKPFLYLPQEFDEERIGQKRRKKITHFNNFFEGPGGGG

GST-Hu-p50 = GST-Hu-p50 (Homo sapiens, UniProt P19838 7-356)
[2] = molecular target: T4, GST-Nv-NF-kB (Ser allele) (Nematostella vectensis, UniProt A7UNT2 2-411)
T4 sequence: T2 sequence with Q21R, C66S, S207N, E215Q, V217A, E225K, A268E, D399E

GST-Co-NF-kB = molecular target: T5, GST-Co-NF-kB (Capsaspora owczarzaki, UniProt F1ARL5 200-546)
T5 sequence: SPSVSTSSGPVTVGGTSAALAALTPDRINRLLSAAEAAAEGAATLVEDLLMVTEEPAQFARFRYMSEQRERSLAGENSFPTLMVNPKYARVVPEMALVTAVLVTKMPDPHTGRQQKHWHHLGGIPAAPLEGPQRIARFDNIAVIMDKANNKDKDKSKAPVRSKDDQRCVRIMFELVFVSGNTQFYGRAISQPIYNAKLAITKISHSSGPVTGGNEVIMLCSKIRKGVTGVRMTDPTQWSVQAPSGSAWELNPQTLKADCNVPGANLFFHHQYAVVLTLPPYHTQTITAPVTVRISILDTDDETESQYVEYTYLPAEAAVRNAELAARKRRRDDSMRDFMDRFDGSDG

Sequence of GST-Hu-p50 (P19838 7-356): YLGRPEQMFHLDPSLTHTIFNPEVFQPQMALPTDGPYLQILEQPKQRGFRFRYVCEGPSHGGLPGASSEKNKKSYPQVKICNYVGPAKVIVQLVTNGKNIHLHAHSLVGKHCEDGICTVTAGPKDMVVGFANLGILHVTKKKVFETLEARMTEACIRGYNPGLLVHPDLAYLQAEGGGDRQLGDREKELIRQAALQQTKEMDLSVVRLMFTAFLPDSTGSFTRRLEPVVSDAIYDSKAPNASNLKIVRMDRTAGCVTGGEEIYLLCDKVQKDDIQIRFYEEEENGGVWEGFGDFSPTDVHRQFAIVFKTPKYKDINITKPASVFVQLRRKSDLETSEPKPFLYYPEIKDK

| Sequence | binding signal (GST-Ap-NF-kB RHD) [z-score] | binding signal [1] [z-score] | binding signal (GST-Aq-NF-kB) [z-score] | binding signal (GST-Hu-p50) [z-score] | binding signal [2] [z-score] | binding signal (GST-Co-NF-kB) [z-score] |
| --- | --- | --- | --- | --- | --- | --- |
| CCGATTAACATCAGGAAGCTCCCTGATGTTAATCGGGTCTTGATTCGCTTGACGCTGCTG | 1.2 | 1.37 | 3.72 | 1.33 | – | – |
| CCGATTAACATCAGCTAGTCCCTTGATGTTAATCGGGTCTTGATTCGCTTGACGCTGCTG | 3.99 | 3.63 | 3.06 | 2.73 | 2.09 | – |
| CCGATTAACATCAAGGTGGGAATTGATGTTAATCGGGTCTTGATTCGCTTGACGCTGCTG | 1.55 | 3.21 | 1.99 | 1.71 | 2.3 | 2.52 |
| CCGATTAACATCAGGCAACTCCCTGATGTTAATCGGGTCTTGATTCGCTTGACGCTGCTG | 1.44 | 2.44 | 4.28 | 2.67 | 1.64 | 1.09 |
| CCGATTAACATCAGATGGGAAAATGATGTTAATCGGGTCTTGATTCGCTTGACGCTGCTG | 2.47 | 4.24 | 2.28 | 2.37 | 5.39 | 2.47 |
| CCGATTAACATCAAAATTTCCAGTGATGTTAATCGGGTCTTGATTCGCTTGACGCTGCTG | – | – | 1.04 | 1.16 | – | – |
| CCGATTAACATCAAGCATTTCCCTGATGTTAATCGGGTCTTGATTCGCTTGACGCTGCTG | 2.4 | 4.4 | 3.63 | 2.72 | 4.14 | 2.36 |
| CCGATTAACATCAAAATTCCGGATGATGTTAATCGGGTCTTGATTCGCTTGACGCTGCTG | – | – | 1.54 | – | – | – |
| CCGATTAACATCAGGGAAAGCTATGATGTTAATCGGGTCTTGATTCGCTTGACGCTGCTG | 2.11 | 3.99 | 3.54 | 2.53 | 3.57 | 2.65 |
| CCGATTAACATCAAAGGGGCTACTGATGTTAATCGGGTCTTGATTCGCTTGACGCTGCTG | 2.79 | 3.08 | 3.2 | 3.13 | 2.12 | – |
| CCGATTAACATCAGTATGGGAAATGATGTTAATCGGGTCTTGATTCGCTTGACGCTGCTG | 1.32 | 2.39 | 1.79 | 1.28 | 2.22 | 2.14 |
| CCGATTAACATCAGAATTGCCCATGATGTTAATCGGGTCTTGATTCGCTTGACGCTGCTG | – | – | 1.1 | – | – | – |
| CCGATTAACATCAAGAAATTCCGTGATGTTAATCGGGTCTTGATTCGCTTGACGCTGCTG | – | – | 1.24 | 1.41 | – | – |
| CCGATTAACATCAGATATTACCCTGATGTTAATCGGGTCTTGATTCGCTTGACGCTGCTG | 2.58 | 3.48 | 4.82 | 2.16 | 3.01 | 2.75 |
| CCGATTAACATCAGGATTATCCCTGATGTTAATCGGGTCTTGATTCGCTTGACGCTGCTG | 2.26 | 2.9 | 5.15 | 1.73 | 1.47 | 2.37 |
| CCGATTAACATCAGGGAAAGATATGATGTTAATCGGGTCTTGATTCGCTTGACGCTGCTG | 2.67 | 4.29 | 5.22 | 3.62 | 4.52 | 4.56 |

| Sequence | binding signal (GST-Ap-NF-kB RHD) [z-score] | binding signal [1] [z-score] | binding signal (GST-Aq-NF-kB) [z-score] | binding signal (GST-Hu-p50) [z-score] | binding signal [2] [z-score] | binding signal (GST-Co-NF-kB) [z-score] |
| --- | --- | --- | --- | --- | --- | --- |
| CCGATTAACATCAGGGGAGTGGATGATGTTAATCGGGTCTTGATTCGCTTGACGCTGCTG | 3.01 | 2.86 | 2.85 | 2.9 | 3.98 | 1.84 |
| CCGATTAACATCAGCACGGGAAATGATGTTAATCGGGTCTTGATTCGCTTGACGCTGCTG | 1.76 | 2.98 | 2.77 | 1.64 | 2.41 | 2.59 |
| CCGATTAACATCATCCTGGGAAATGATGTTAATCGGGTCTTGATTCGCTTGACGCTGCTG | 1.13 | 2.18 | 1.03 | 1.74 | 1.37 | 2.72 |
| CCGATTAACATCATCAGTTTCCCTGATGTTAATCGGGTCTTGATTCGCTTGACGCTGCTG | 2.11 | 3.16 | 2.58 | 1.61 | 4.41 | 2.69 |
| CCGATTAACATCAGTGGGAAAAATGATGTTAATCGGGTCTTGATTCGCTTGACGCTGCTG | 2.21 | 3.95 | 2.62 | 3.34 | 4.53 | 4.81 |
| CCGATTAACATCAAAATTTTCCGTGATGTTAATCGGGTCTTGATTCGCTTGACGCTGCTG | – | – | 1.74 | 1.66 | – | – |
| CCGATTAACATCAGGAATGTCCATGATGTTAATCGGGTCTTGATTCGCTTGACGCTGCTG | – | – | 1.06 | – | – | – |
| CCGATTAACATCATCCCTCCCCATGATGTTAATCGGGTCTTGATTCGCTTGACGCTGCTG | 3.84 | 2.72 | 2.55 | 1.83 | 2.58 | 3.09 |
| CCGATTAACATCAGTCCCACAGATGATGTTAATCGGGTCTTGATTCGCTTGACGCTGCTG | 1.45 | 1.55 | 1.95 | 2.52 | – | – |
| CCGATTAACATCATATTTTCCCATGATGTTAATCGGGTCTTGATTCGCTTGACGCTGCTG | 2.18 | 4.42 | 2.52 | 4.15 | 5.61 | 4.34 |
| CCGATTAACATCATGGGGAGGAATGATGTTAATCGGGTCTTGATTCGCTTGACGCTGCTG | 3.58 | 3.68 | 2.28 | 2.59 | 4.26 | 6.46 |
| CCGATTAACATCAGGGGAGACAATGATGTTAATCGGGTCTTGATTCGCTTGACGCTGCTG | 3.1 | 3.18 | 2.2 | 2.14 | 4.37 | 4.18 |
| CCGATTAACATCACACATGCCCCTGATGTTAATCGGGTCTTGATTCGCTTGACGCTGCTG | 1.13 | 1.37 | 1.68 | 1.36 | 1.04 | 1.12 |
| CCGATTAACATCAAGGAAAAGCCTGATGTTAATCGGGTCTTGATTCGCTTGACGCTGCTG | – | – | 1.11 | – | – | – |
| CCGATTAACATCAGACATTTCCCTGATGTTAATCGGGTCTTGATTCGCTTGACGCTGCTG | 2.94 | 4.75 | 5.41 | 3.59 | 4.39 | 3.17 |
| CCGATTAACATCAACGTGGGAAATGATGTTAATCGGGTCTTGATTCGCTTGACGCTGCTG | 1.56 | 2.36 | 1.71 | 1.29 | 1.77 | 2.91 |

Reference: article PMC5700166
